Compound activity deposited in PubChem BioAssay by National Center for Advancing Translational Sciences (NCATS).
Sampled rows, rich in hits. Any-hit rate of the full collection: about 2.4%.
GLP-1R agonist = agonists of human GLP-1 receptor. P43220. Potency, µM (series often up to 45.6 µM), inactives show top-dose activation, hits mostly activators. AID 624172. HEK293 GLP-1R CRE-luciferase, luminescence, 4-6 h; cells express a hypersensitive GLP-1R form. 380,000 compounds, 0.007% hits; further: potency means the concentration at half of the fitted maximal effect; % of control where 0% means no effect
Target sequence (P43220 whole entry, looked up): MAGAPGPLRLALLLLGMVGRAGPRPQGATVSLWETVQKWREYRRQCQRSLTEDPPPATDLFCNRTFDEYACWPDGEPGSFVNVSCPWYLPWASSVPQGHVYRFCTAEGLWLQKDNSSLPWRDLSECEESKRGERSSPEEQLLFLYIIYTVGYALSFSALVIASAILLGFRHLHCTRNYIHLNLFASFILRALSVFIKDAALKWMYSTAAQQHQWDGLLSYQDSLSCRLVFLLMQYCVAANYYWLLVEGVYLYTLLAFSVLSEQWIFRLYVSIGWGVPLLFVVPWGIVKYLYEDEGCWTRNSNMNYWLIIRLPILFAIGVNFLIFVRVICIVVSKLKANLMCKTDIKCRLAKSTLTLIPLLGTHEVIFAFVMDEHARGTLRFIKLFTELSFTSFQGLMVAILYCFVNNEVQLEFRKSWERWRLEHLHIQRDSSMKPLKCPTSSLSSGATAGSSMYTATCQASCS
PTHR1 ag = agonists of human PTHR1 parathyroid hormone receptor. Q03431. HEK293 GP2 PTHR1 cells, GloSensor cAMP luminescence, 1 h. Potency, µM (highest dose often 115 µM), without a hit: top-dose activation, most hits filed as activators. 410,000 compounds, 0.075% hits. AID 743266; further: potency means the concentration at half of the fitted maximal effect; nearly all actives have a fitted effect of over 55% in size
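HEK-293-derived GP2 cells expressing PTHR1 and a GloSensor cAMP reporter, 3,000/well, plated overnight, given luciferin plus IBMX (each 0.5 mM as added) for 1 h at 37 °C, then compound for 1 h at 37 °C. Luminescence was read after 15 min at room temperature.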
GLP1R inv ag = acts as inverse agonist at human GLP-1 receptor; HEK293 GLP-1R CRE-luciferase, luminescence, 24 h; GLP-1R form is constitutively active; Potency, µM (doses to about 38.3 µM), for inactives: at the highest dose activity change, negative = inhibition, hits mostly inhibitors; P43220; 410,000 compounds, 1.6% hits; further: potency means the concentration at half of the fitted maximal effect; on the % scale 0 is the no-effect control and ±100 the full control effect; nearly all actives have a fitted effect of over 55% in size
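Cells are plated, allowed 12 hours at 37 deg C, then treated with compounds for 24 hr before luciferase detection reagent is added and luminescence is read after 12 min at room temperature. The HEK293 line carries constitutively active GLP-1R with a cAMP-responsive reporter.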
TRHR agonist = agonists of human TRH receptor; 360,000 compounds, 0.18% hits; TRHR cells, calcium flux fluo-8, FDSS agonist mode; activation, % at 2 µM; P34981; AID 493084; in the data active means activation above about 30%; further: 0% is about no effect
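Steps: seed TRHR cells overnight; add fluo-8 no-wash Ca dye, RT 30 min–1.5 h; record 10 s baseline; pin-transfer compounds; monitor fluorescence 1 cycle/s for the agonist window. Calcium increases flag candidate agonists.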
TRHR enhancer = allosterically enhances the human TRH receptor; P34981; TRHR cells, fluo-8 calcium fluorescence, EC20 TRH enhancement; enhancement, % at 2 µM; 360,000 compounds, 0.66% hits; AID 493056; in the data active means enhancement above about 30%; further: 0% is about no effect
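Enhancer read-out: after compound pinning and an initial kinetic agonist-mode read, an EC20 of TRH (10 nM final) was injected and fluo-8 calcium signal (Ex 480/Em 530) followed at 1 s/cycle for 100 cycles in TRHR-expressing cells.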
HEK293 tox = cytotoxic in the GLP-1 receptor inverse agonist counter-screen; 410,000 compounds, 0.13% hits; Potency, µM (top dose mostly 38.3 µM), for inactives: at the highest dose activity change, negative = inhibition, hits mostly inhibitors; HEK293 cAMP-luciferase reporter cells, luminescence, 24 h;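 further: loss of luciferase light is scored as toxicity; potency means the concentration at half of the fitted maximal effect; on the % scale 0 is the no-effect control and ±100 the full control effect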
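Quantitative HTS format, 1536 wells, 200 cells/uL seeded. Compounds: 23 nL, 24 h, 37 °C. Detection: luciferase reagent, luminescence at 12 min RT; decreased signal taken as cytotoxic.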
Numbers without * were called inactive; i = inactive; ? = inconclusive; . = not tested or not shown; ! = not confirmed by another sample; [ ] = another dose, or the depositor's remark. Unless noted, the call rests on the fitted dose curve; in most records, active means well fitted curve in the direction sought with a large enough effect; inconclusive means small, poorly fitted or top-dose-only effect, or another doubt; inactive means no such curve, though single readings can be large; an effect the other way counts as inactive or inconclusive.

SMILES	GLP-1R agonist	PTHR1 ag	GLP1R inv ag	TRHR agonist	TRHR enhancer	HEK293 tox
CCOc1ccc(-c2cc(CCCC(=O)NCCc3ccc(SC)cc3)no2)cc1	2.2%	-19.5%	2.9%	0.2	6.8	-9.3%
O=C(c1ccc(N2CCCC2)c([N+](=O)[O-])c1)N1CCc2ccccc2C1	28.8%	-19.5%	4.47µM*	-0.3	-5.1	-34.9%
CCCc1cc(Nc2ccccc2C)n2ncnc2n1	5.9%	i	41.2%	0.4	35.4*	4.5%
O=C1ON=C(c2ccccc2)/C1=C/c1ccc(-c2ccccc2[N+](=O)[O-])o1	-34.6%	-96.8%	-18.8%	0.1	18.5	-17.7%
COc1cc(/C=N/NC(N)=S)cc(Br)c1OCc1ccccc1F	-0.2%	i	-6.9%	0.4	1.6	5.62µM*
CC(=O)N/C(=C/c1ccc2c(c1)OCO2)C(=O)Nc1ccccc1	14.0%	i	5.1%	0.1	1.5	-10.3%
COc1ccc(NS(=O)(=O)c2ccc3oc(Nc4ccc5c(c4)OCCO5)nc3c2)cc1	-10.2%	-15.7%	?	-0.6	-2.4	?
CCOc1ccc(C(=O)Nc2c(C)nc(Nc3ccccc3)nc2Nc2ccccc2)cc1OCC	-1.1%	6.4%	10µM*	1.7	-0.3	-14.4%
COc1ccc(NC(=O)c2ccc(OC(=S)N(C)c3ccc(OC)cc3)cc2)cc1	-0.1%	-9.7%[57.5 µM]	-25.8%	0.0	-5.0	-24.5%
Cc1ccc(C)c(SCC(=O)OC/C(O)=C(\C#N)c2nc3ccccc3[nH]2)c1	-0.9%	-11.3%	?	0.6	4.9	?
Cc1ccc(C(c2ccc(C)o2)c2cccc([N+](=O)[O-])c2O)o1	-15.3%	-14.0%[57.5 µM]	?	1.0	1.2	0.8%
S=C1NC2=C(CCCC2=C2SCCS2)C(c2ccccc2)N1 (stereo not given)	16.2%	i	6.1%	0.1	37.3*	?
C/C(=N\OCC(=O)Nn1c(C)nc2ccccc2c1=O)c1cccs1	1.2%	-35.6%	3.7%	-0.2	-4.8	10.1%
C/C(CC(=O)Nc1ccc2c(c1)OCCO2)=N\NC(=O)COc1ccccc1	10.0%	-18.3%	3.0%	0.0	37.2*	3.7%
O=C(CN1C2CCCC1CC(NC(=O)C1CCCCC1)C2)Nc1ccccc1C(F)(F)F (stereo not given)	10.7%	-34.7%	?	-0.3	-6.4	7.9%
Cc1cccc(C)c1NC(=O)C1(C)CN(S(C)(=O)=O)CC(=O)N1C1CC1 (stereo not given)	.	0.6%	5.4%	.	.	0.2%
CCOc1ncccc1C(=O)OCc1ccc(C(=O)OC)cc1	11.2µM*	-53.1%	7.0%	0.6	-4.1	?
COC(=O)c1scc(-c2ccc(C)cc2)c1S(=O)(=O)Nc1cccc(Cl)c1C	.	i	10µM*	0.9	4.1	0.2%
S=C(Nc1ccc(Cl)cc1)NC1CC2CCC(C1)N2Cc1ccccc1 (stereo not given)	8.7%	2.4%	7.08µM*	6.7	2.7	-2.4%
O=C(NCc1ccccc1)c1cccc(NC(=O)c2ccccc2)c1	-2.8%	-12.8%	8.91µM*	.	.	-27.1%
COc1cccc(C(=O)NC(C)CCc2ccccc2)c1 (stereo not given)	-5.6%	-20.5%	-3.8%	-0.8	33.1*	-5.7%
Cc1cc(Br)cc(Cl)c1OC(=O)c1ccncc1	9.1%	-0.3%	-2.5%	0.0	-8.9	2.3%
COc1cccc(NC(=O)CN(C)C(=O)c2cc(-c3ccc(F)cc3)nc3ccccc23)c1	-19.7%	-36.9%	7.08µM*	-0.5	9.6	?
COC(=O)c1ccc(C(=O)OC)c(NC(=O)CCC(=O)O)c1	-3.9%	i	3.8%	-0.1	1.3	0.0%
O=c1c(/C=C(\O)c2ccc(F)cc2)nc2ccccc2n1-c1ccccc1	-2.2%	-19.1%	-1.5%	75.9*	-8.4	62.4%
SMILES	GLP-1R agonist	PTHR1 ag	GLP1R inv ag	TRHR agonist	TRHR enhancer	HEK293 tox
COC(=O)C[C@H]1c2ccccc2S(=O)(=O)N1C(C)C	2.0%	-21.3%	5.0%	.	.	-3.4%
O=C(CSc1cccc2cccnc12)Nc1cc(C(=O)O)cc(C(=O)O)c1	-2.3%	i	10.7%	-2.1	7.1	-25.5%
Cc1ccc(NC2=Nc3ccccc3CS2)cc1	-17.6%	-17.5%[57.5 µM]	6.31µM*	-0.1	3.3	-9.8%
O=[N+]([O-])c1cc([N+](=O)[O-])c(Oc2c(F)cc(F)cc2F)cc1NN1CCCCC1	-3.3%	-36.8%	-14.3%	-0.2	14.0	-12.3%
CCOC(=O)c1cc(C)n(Cc2cccc(OC)c2OC)c1C	1.8%	-26.3%[57.5 µM]	3.98µM*	-1.2	-3.0	4.3%
N/C(=N\OC(=O)c1cccc(Cl)c1)c1ccccn1	-2.0%	-35.2%	?	-0.1	4.4	?
CCOC(=O)c1c(C)oc2nc(C)nc(NCCCN3CCN(c4ccccc4)CC3)c12	.	i	-7.5%	-0.8	1.4	3.9%
CCCCn1c(N)c(N(CCOC)C(=O)COC(=O)COc2cc(C)c(Cl)cc2C(C)C)c(=O)[nH]c1=O	11.1%	-7.1%	10µM*	0.5	-0.4	-12.0%
CCN1CCN(CCCNC(=O)c2ccc3c(c2)N(Cc2ccccc2)CCS3)CC1	13.4%	-6.7%	?	0.2	-2.5	?
Cc1cc(C)cc(Cn2c3ccc(NC(=S)NCc4ccccc4F)cc3c(=O)n2C)c1	-4.0%	-12.6%	?	.	.	-14.2%
CCCCCCc1cc2cc(/C(N)=N/NC(=O)c3ccncc3)c(=O)oc2cc1O	-9.5%	-32.2%	13.9%	122.1*	27.8	5.2%
Cc1ccc(C)c(C2=CSC3=NS(=O)(=O)CCN23)c1	-1.5%	i	7.9%	0.8	-10.1	-2.9%
Cc1onc(-c2c(F)cccc2Cl)c1C(=O)OCC(=O)NC1CC1	12.9%	-12.4%	3.6%	-0.5	-2.1	3.5%
Cc1ccc(C(=O)NCCCn2ccnc2)cc1[N+](=O)[O-]	-1.5%	6.4%	-18.4%	-0.2	-5.1	1.4%
O=C(Cn1cccc1C(=O)c1ccccc1)NCCCc1ccccc1	1.6%	i	?	-0.9	-3.5	-6.0%
Cc1ccc(C)c(OCC(=O)Nc2ccc(N3CCOCC3)cc2N2CCOCC2)c1	0.4%	i	12.4%	0.0	9.1	8.6%
CN(CCOc1ccc(Cl)cc1)C(=O)c1cccc(S(=O)(=O)N2CCN(c3ccc(F)cc3)CC2)c1	13.6%	-11.8%	3.98µM*	.	.	-4.6%
COc1ccc(C(=O)NCCS(=O)(=O)NCc2cccnc2)cc1	5.9%	i	1.0%	0.0	32.5*	-2.9%
O=C(NCC(c1ccco1)N1CCCC1)c1cc2cc(Cl)ccc2o1 (stereo not given)	14.2%	-12.5%	10µM*	-0.2	-1.1	11.2%
